A number with no mark means an inactive call.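 How the source made its calls: active means inhibition over a set limit, the all-compound mean plus 3 SD, in both replicate runs; inconclusive means over that limit in just one replicate run; inactive means at or under that limit in both runs.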

The nature of the test: RAM pathway blockade in budding yeast – dse1pr::URA3 reporter, 5-FOA selection, pilot screen (AID 869).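 Further: 0% = DMSO wells with no growth and 100% = 10 µM 1-NA-PP1 with full growth; RAM network block rescues cells from 5-FOA so hits raise OD615 growth.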 To be noted: S. cerevisiae dse1pr::URA3 5-FOA growth, OD615, 2 d; at 10 µM; stronger effect = higher value; strain carries analog-sensitive mutant Cbk1 kinase.
With `COc1cccc(C2=NOC(C(=O)N3CCN(c4ccccc4)CC3)C2)c1OC` (stereo unspecified), the inhibition (as a rule, the relative decrease from the control value, in per cent) is -0.58%. In the case of `O=C(Nc1ccc2c(c1)OCO2)c1ccc(CN2CCOCC2)cc1` it was -0.165%; in that of `O=C(Cn1nc(Cc2ccncc2)c2ccccc2c1=O)N1CCc2ccccc2C1`, 1.33%; in that of `CCOCCCNC(=O)c1ccc2c(c1)N(Cc1ccccc1)C(=O)CS2=O` (stereo unspecified), 1.42%. Then `CS(=O)(=O)Nc1ccccc1C(=O)O`, with 0.72%.

Turning to `CCOC(=O)N1CCC(Nc2ncnc3c2cnn3-c2ccc(C)cc2C)CC1`, the inhibition is 0.78%. Then `CC1(C)C(c2ccccc2)=NC(c2ccccc2)N1O` (stereo unspecified), with 0.165%; and `O=C(CS(=O)(=O)Cc1ccccc1)Nc1nc2ccccc2s1`, with 4.3%; and `CCOC(=O)N1CCN(C(=O)COc2ccc(S(=O)(=O)NC(C)C)cc2)CC1`, with 1.71%. As to `COc1ccc(N2CCN(CCNC(=O)CCS(=O)(=O)c3cccc4nsnc34)CC2)cc1`, the inhibition is 0.835%. In the case of `COc1cccc(C2CC(=O)Nc3c2c(=O)n(C)c(=O)n3C)c1OC` (stereo unspecified), the inhibition is 2.06%.

Take `CCN1C(=O)c2ccccc2S(=O)c2ccc(C(=O)NC3CC3)cc21` (stereo unspecified): the inhibition was 0.16%. Then `CCOC(=O)CCc1c(C)nc2cc(-c3ccc(F)cc3)[nH]n2c1=O`, with 1.8%.

Regarding `CCC(C)(C(=O)NC1CCCC1)N(Cc1cccs1)C(C)=O` (stereo unspecified), the inhibition is 0.55%. Then `COc1ccccc1NC(=O)C1(C)Cc2ccccc2C(=O)O1` (stereo unspecified), with 1.77%; and `COC(=O)c1sc(NC(=O)COc2ccccc2OC)nc1C`, with 1.06%.

Source of the values: PubChem BioAssay.
